Laboratory results as given in PubChem BioAssay (EPA / NIEHS).
Values joined by “and” are separate entries in the source; they are usually repeats but may differ in a detail not shown here. Equal entries are not always repeated. Records with an inconclusive call do not appear. Where a structure was tested more than once in an assay, its records may differ in their call. Active and inactive are the calls of the source. The calls were made as follows: active = hit-call score of the fitted dose curve at least 0.9, where 1 is the maximum; inconclusive = response in the unintended direction; inactive = score below 0.9.

Legend:
[1] = biological target: Luciferin 4-monooxygenase (Photinus pyralis) (UniProt P08659); test: CCTE_Simmons_QuantiLum_inhib_2: CCTE's Firefly Luciferase Inhibition Assay, Simmons Lab (AID 2283767);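 as to AC50: potency for inhibitors that lower luciferase luminescence relative to DMSO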
In short: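 Luminescence loss relative to DMSO vehicle defines inhibition; detection reagent containing 150 uM D-luciferin and 147 uM dATP (final, pH 7.8) is injected immediately before each read. Enzyme is preincubated with an 8-point titration (5 nM–87.5 uM final) for 30 min at 37C.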

[2] = ACEA_AR_agonist_AUC_viability: ACEA Biosciences xCELLigence Real-Time Cell Analysis on Androgen Receptor Agonism for Viability (AID 2283775);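 as to AC50: viability read 80 hours after compound addition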
In short: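 Real-time impedance tracking of 22Rv1 growth, readings every 5 min for 5 h then hourly; area-under-curve viability endpoint at 80 hours, relative to DMSO. Compounds at eight concentrations, 1:4 steps, top 100 uM, n = 2.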

[3] = ACEA_ER_AUC_viability: ACEA Biosciences xCELLigence Real-Time Cell Analysis on Estrogen Receptor Agonism for Viability (AID 2283782);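 also: continuous compound exposure with impedance area under curve over 80 h; hit means loss of impedance signal meaning reduced cell growth or viability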
In short: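 T-47D human breast cells in phenol red-free RPMI1640 with 10% charcoal-stripped FBS were dosed with an 8-point 1:4 dilution series from 100 uM top final concentration, in duplicate. Impedance-based growth was followed for 80 h; AUC analysed versus DMSO.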

[4] = ACEA_AR_antagonist_AUC_viability: ACEA Biosciences xCELLigence Real-Time Cell Analysis on Androgen Receptor Antagonism for Viability (AID 2283776);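 also: hits lower the growth signal relative to DMSO meaning cytotoxicity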
In short: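 22Rv1 human prostate cancer cells were seeded on electrode plates, monitored overnight, then exposed to eight 1:4 dilutions from 100 uM final. Impedance-based growth kinetics at 80 h gave an AUC viability endpoint normalized to DMSO.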

[5] = ATG_M_06_XSP2: Attagene TRANS-FACTORIAL Multi-Species (XSP2) HepG2 Assay for M06 Transcription Factor (Internal Marker) (AID 2283811);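 also: internal background marker reporter mRNA measured by RT-PCR and capillary electrophoresis; hits are increases in signal above the DMSO baseline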
In short: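 HepG2 cells transiently transfected with GAL4-UAS multi-reporter constructs, dosed 24 h with 3 nM 6-alpha-fluorotestosterone plus 1.5 nM norgestrel present to stimulate androgen receptor. Reporter mRNA quantified by RT-PCR, 6-FAM labelling, HpaI digestion and capillary electrophoresis; gain-of-signal fitted versus DMSO baseline.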

[6] = test system: turtle Estrogen Receptor (ERa), gene 101933533; test: ATG_trERa_XSP2: Attagene TRANS-FACTORIAL Multi-Species (XSP2) HepG2 Assay for turtle Estrogen Receptor (ERa) (AID 2283812);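 also: human HepG2 liver cells transiently expressing turtle ERa-Gal4 chimeric receptor; actives raise reporter signal above DMSO so AC50 reflects agonist activity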
In short: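 HepG2 cells transiently transfected with GAL4-UAS reporter units expressing turtle ERa-Gal4 chimera. Reporter mRNA measured after 24 h dosing by RT-PCR, fluorescent labelling and capillary electrophoresis; gain of signal fitted versus DMSO.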

[7] = biological target: Estrogen receptor beta (Homo sapiens) (UniProt Q92731); test: ATG_hERb_XSP2: Attagene TRANS-FACTORIAL Multi-Species (XSP2) HepG2 Assay for human Estrogen Receptor (ERb) (AID 2283813);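 also: actives raise reporter mRNA above DMSO so AC50 reflects agonist induction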
In short: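 HepG2 cells transiently transfected with GAL4-UAS reporter units and chimeric human ERb-Gal4, 24 h exposure. Reporter mRNA quantified by RT-PCR with FAM labelling, HpaI digestion and capillary electrophoresis; gain of signal versus DMSO.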

[8] = biological target: zebrafish Estrogen Receptor (ER1), esr1 (gene 259252) (UniProt P57717); test: ATG_zfER1_XSP2: Attagene TRANS-FACTORIAL Multi-Species (XSP2) HepG2 Assay for zebrafish Estrogen Receptor (ER1) (AID 2283816)
In short: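 HepG2 cells transiently transfected with a GAL4-UAS reporter and a chimeric zebrafish ER1-Gal4 construct, dosed 24 h. Reporter mRNA quantified by RT-PCR, labelling, HpaI digestion and capillary electrophoresis, relative to DMSO.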

[9] = biological target: chicken Estrogen Receptor (ERa), ESR1 (gene 396099) (UniProt P06212); test: ATG_chERa_XSP2: Attagene TRANS-FACTORIAL Multi-Species (XSP2) HepG2 Assay for chicken Estrogen Receptor (ERa) (AID 2283817);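 also: actives raise reporter signal above DMSO so AC50 reflects ER activation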
In short: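 HepG2 cells transiently transfected with multiplexed GAL4-UAS reporter units expressing chimeric chicken ERa-Gal4; 24 h compound exposure. Reporter mRNA measured by RT-PCR with 6-FAM labelling, HpaI digestion and capillary electrophoresis; gain-of-signal fitted versus DMSO.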

[10] = test system: zebrafish Estrogen Receptor (ER2a), gene 317734; test: ATG_zfER2a_XSP2: Attagene TRANS-FACTORIAL Multi-Species (XSP2) HepG2 Assay for zebrafish Estrogen Receptor (ER2a) (AID 2283818);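 also: hits raise reporter mRNA so AC50 reflects activation of zebrafish ER2a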
In short: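 HepG2 cells transiently transfected with GAL4-UAS reporter units and chimeric zebrafish ER2a-Gal4, exposed 24 h; medium contains 3 nM 6-alpha-fluorotestosterone and 1.5 nM norgestrel. Reporter mRNA quantified by RT-PCR, HpaI digestion, capillary electrophoresis; gain versus DMSO.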

AR (gene 367) [11] = biological target: AR (gene 367) (UniProt P10275); test: ACEA_AR_antagonist_80hr: ACEA Biosciences xCELLigence Real-Time Cell Analysis on Androgen Receptor Antagonism for Proliferation (AID 2283787);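 also: hits lower the impedance growth signal relative to DMSO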
In short: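 Impedance readout (RT-CES), 80 h post-dose; loss-of-signal vs DMSO baseline. 22Rv1 cells in assay medium. Compounds: 8-pt 1:4 series, max 100 uM final, up to 0.5% DMSO; n = 2.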

[12] = test system: Thyroperoxidase (TPO), gene 445522; test: CCTE_Simmons_GUA_TPO: CCTE's Guaiacol Assay for Thyroperoxidase (TPO) Inhibition, Simmons Lab (AID 2283750)
In short: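 Porcine thyroid microsomes (25 ug) in 200mM potassium phosphate, preincubated 30 s at 37C with compound (8 concentrations, 5 nM–87.5 uM) and 35mM guaiacol; 1mM H2O2 starts reaction. Absorbance change at 450nm over first 80 s; loss of signal versus DMSO, three replicates.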

AR (gene 367) [13] = biological target: AR (gene 367) (UniProt P10275); test: ACEA_AR_agonist_80hr: ACEA Biosciences xCELLigence Real-Time Cell Analysis on Androgen Receptor Agonism for Proliferation (AID 2283783);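 also: hits increase impedance growth signal above DMSO baseline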
In short: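 22Rv1 human prostate cancer cells were seeded after preconditioning in assay medium and monitored overnight, then dosed in an eight-point 1:4 dilution series from 100 uM (≤0.5% DMSO). Impedance-based growth was read at 80 h, gain-of-signal versus DMSO.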

[14] = ArunA_NOG_NucleusCount: ArunA Biomedical's Neurite Outgrowth (NOG) Assay for Nucleus Count (AID 2283756)
In short: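 Human H9-derived differentiated neurons were exposed for 48 h right after seeding. Hoechst-stained nuclei gated by size and intensity were counted by automated high-content imaging as viable neurons. Loss of signal vs DMSO.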

[15] = ArunA_NOG_NeuriteLength: ArunA Biomedical's Neurite Outgrowth (NOG) Assay for Neurite Length (AID 2283757)
In short: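 Differentiated human H9-derived neurons were exposed for 48 h from seeding, then stained with Hoechst and βIII-tubulin. Automated high-content imaging gave total neurite length per valid neuron, counting processes >10 um. Loss of signal was scored versus DMSO.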

[16] = ArunA_NOG_NeuritesPerNeuron: ArunA Biomedical's Neurite Outgrowth (NOG) Assay for Neurites Per Neuron (AID 2283758)
In short: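 Differentiated human H9-derived neurons exposed to chemicals for 48 h from seeding, then stained with Hoechst and βIII-tubulin/DyLight 488. Automated imaging counted neurites (processes >10 um) per valid neuron; loss of signal versus DMSO scored.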

[17] = ArunA_NOG_BranchPointsPerNeurite: ArunA Biomedical's Neurite Outgrowth (NOG) Assay for Branch Points Per Neurite (AID 2283759)
In short: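 Automated image analysis traced neurites (processes >10 um) from valid cell bodies after Hoechst and βIII-tubulin staining. hNN cells from H9 embryonic stem cells, 48 h exposure. Fitted bidirectionally against DMSO.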

[18] = test system: turtle Androgen Receptor (AR), gene 101947425; test: ATG_trAR_XSP2: Attagene TRANS-FACTORIAL Multi-Species (XSP2) HepG2 Assay for turtle Androgen Receptor (AR) (AID 2283815)
In short: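 HepG2 cells transiently transfected with GAL4-UAS reporter units for chimeric NR-Gal4 receptors; 24 h dosing in presence of 3 nM 6-alpha-fluorotestosterone and 1.5 nM norgestrel. Reporter mRNA by RT-PCR and capillary electrophoresis, gain of signal versus DMSO.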

Measured: AC50

Sequence of chicken Estrogen Receptor (ERa), ESR1 (gene 396099) (P06212 whole entry, looked up, the tested form may be a part): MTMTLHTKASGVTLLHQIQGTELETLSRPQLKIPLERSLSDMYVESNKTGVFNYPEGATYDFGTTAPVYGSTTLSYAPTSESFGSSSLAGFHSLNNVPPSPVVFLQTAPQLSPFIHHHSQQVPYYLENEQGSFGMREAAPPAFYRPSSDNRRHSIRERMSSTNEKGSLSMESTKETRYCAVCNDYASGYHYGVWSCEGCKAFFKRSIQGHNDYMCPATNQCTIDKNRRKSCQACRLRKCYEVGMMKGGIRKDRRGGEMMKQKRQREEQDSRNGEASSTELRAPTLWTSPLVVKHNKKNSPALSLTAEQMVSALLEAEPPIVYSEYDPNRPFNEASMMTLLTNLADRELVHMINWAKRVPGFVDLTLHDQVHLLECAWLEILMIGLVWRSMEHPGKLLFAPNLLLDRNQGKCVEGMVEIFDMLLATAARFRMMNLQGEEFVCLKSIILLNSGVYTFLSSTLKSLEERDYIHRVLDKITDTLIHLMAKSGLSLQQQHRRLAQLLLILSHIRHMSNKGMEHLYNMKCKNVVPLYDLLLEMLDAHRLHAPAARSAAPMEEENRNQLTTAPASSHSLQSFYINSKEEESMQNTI
Sequence of AR (gene 367) (P10275 whole entry, looked up): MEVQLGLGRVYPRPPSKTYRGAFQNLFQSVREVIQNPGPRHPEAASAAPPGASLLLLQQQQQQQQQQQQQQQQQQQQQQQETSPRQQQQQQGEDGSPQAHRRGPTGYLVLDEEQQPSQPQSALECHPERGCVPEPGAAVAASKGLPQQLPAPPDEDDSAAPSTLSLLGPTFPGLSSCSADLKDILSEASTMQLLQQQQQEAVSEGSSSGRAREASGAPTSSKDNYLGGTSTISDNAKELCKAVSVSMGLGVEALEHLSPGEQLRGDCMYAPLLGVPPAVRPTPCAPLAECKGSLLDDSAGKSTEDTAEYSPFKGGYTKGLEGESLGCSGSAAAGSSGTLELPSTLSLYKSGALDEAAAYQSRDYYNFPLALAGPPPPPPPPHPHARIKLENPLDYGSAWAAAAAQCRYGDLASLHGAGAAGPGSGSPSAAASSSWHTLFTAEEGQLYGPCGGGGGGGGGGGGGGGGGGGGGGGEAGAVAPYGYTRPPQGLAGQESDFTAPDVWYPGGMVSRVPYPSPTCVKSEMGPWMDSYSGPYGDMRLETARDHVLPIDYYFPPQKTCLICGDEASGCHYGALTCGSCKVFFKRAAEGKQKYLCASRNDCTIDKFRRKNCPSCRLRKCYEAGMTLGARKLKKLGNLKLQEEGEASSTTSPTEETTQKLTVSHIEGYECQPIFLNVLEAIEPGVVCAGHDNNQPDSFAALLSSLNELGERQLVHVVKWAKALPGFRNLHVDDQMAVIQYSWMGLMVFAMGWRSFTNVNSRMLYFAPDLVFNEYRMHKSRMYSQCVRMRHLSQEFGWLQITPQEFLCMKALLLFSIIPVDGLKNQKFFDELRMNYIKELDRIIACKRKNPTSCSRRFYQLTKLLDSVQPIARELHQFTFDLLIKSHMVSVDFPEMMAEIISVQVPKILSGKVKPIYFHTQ
Sequence of Luciferin 4-monooxygenase (Photinus pyralis) (P08659 whole entry, looked up): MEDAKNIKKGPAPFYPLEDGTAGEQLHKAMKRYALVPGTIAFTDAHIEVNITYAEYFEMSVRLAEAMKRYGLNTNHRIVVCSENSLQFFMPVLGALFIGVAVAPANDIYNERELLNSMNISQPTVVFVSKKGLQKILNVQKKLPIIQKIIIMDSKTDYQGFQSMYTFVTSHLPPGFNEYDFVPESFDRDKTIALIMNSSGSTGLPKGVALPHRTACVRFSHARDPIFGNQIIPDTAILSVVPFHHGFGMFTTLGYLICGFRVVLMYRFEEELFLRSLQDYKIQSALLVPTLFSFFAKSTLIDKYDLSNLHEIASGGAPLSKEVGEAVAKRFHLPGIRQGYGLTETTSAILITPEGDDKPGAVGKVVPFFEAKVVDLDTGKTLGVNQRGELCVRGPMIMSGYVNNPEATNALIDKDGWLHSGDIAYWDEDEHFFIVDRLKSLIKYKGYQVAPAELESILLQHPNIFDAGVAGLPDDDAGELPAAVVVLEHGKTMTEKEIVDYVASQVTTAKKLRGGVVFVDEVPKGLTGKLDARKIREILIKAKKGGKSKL
Sequence of zebrafish Estrogen Receptor (ER1), esr1 (gene 259252) (P57717 whole entry, looked up, the tested form may be a part): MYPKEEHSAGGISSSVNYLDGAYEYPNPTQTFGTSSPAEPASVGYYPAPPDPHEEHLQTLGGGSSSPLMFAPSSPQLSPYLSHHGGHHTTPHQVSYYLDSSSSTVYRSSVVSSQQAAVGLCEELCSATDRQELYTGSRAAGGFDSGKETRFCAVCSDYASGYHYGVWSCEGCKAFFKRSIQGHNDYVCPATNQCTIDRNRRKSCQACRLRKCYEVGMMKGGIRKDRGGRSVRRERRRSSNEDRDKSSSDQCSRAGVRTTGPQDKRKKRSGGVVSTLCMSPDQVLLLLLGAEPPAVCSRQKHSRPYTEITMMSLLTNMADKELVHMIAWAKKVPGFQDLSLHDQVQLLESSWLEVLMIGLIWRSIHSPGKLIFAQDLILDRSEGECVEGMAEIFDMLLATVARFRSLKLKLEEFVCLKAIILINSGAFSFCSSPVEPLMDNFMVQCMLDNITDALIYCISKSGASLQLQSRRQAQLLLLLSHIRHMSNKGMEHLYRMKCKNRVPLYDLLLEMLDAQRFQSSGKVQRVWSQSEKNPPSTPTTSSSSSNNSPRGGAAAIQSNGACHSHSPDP
Sequence of Estrogen receptor beta (Homo sapiens) (Q92731 whole entry, looked up, the tested form may be a part): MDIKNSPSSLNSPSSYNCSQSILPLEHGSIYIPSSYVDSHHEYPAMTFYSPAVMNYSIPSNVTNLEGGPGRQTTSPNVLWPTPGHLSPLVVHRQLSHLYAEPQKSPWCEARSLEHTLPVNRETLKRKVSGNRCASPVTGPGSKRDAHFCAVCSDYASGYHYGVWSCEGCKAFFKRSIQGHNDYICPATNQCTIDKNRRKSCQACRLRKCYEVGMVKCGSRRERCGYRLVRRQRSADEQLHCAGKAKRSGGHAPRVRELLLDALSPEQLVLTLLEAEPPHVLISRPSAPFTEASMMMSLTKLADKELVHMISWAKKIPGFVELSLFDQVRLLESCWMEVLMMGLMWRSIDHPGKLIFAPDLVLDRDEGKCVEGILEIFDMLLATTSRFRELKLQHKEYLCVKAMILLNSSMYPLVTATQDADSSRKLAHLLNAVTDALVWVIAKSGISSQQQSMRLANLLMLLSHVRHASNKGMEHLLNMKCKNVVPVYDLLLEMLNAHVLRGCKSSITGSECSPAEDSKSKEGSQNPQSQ

CCCSP(=S)(OCC)Oc1ccc(SC)cc1 (stereo not given)
inactive: [1] | [2] | [3]

N#CS
inactive: [1] | [2] | [3]

CCOc1ccc(N)cc1
inactive: [1] | [3]

CC(O)(CS(=O)(=O)c1ccc(F)cc1)C(=O)Nc1ccc(C#N)c(C(F)(F)F)c1 (stereo not given)
inactive: [2] | [3] | [5] | [6] | [7] | [8] | [9] | [10]
active: [2] 44 µM | [4] 21.4 µM and 9.65 µM

CNC(=O)O/N=C/C(C)(C)S(C)(=O)=O
inactive: [2] | [4] | [3] | AR (gene 367) [11]

O=C(CBr)c1ccc(O)cc1
inactive: [1] | [4] | [3]

COc1ccc(N)cc1
inactive: [1] | [2] | [4] | [3]
active: [3] 52 µM

O=c1nc(O)n(Cl)c(=O)n1Cl
inactive: [2] | [4] | [3]

COc1ccccc1N
active: [12] 33.2 µM
inactive: [1] | [2] | [4] | [3]

Nc1ccc(N)cc1
inactive: [2] | [4]
active: [1] 13.9 µM | [3] 49.8 µM

O=C1c2ccccc2C(=O)C1C(=O)C(c1ccccc1)c1ccc(Cl)cc1 (stereo not given)
inactive: [1] | AR (gene 367) [13]
active: [2] 26.7 µM | [4] 24.6 µM | [3] 33 µM | AR (gene 367) [11] 25 µM

O=c1[nH]c(=O)n(Cl)c(=O)n1Cl
inactive: [1] | [2] | [4] | [3]

CCN(CCO)CCO
inactive: [2] | [4] | [3]

CCCCCCCCCCCCN(C)C
inactive: [2] | [4] | [3]

O=C(NC(=O)c1c(F)cccc1F)Nc1cc(Cl)c(OC(F)(F)C(F)C(F)(F)F)cc1Cl (stereo not given)
active: [2] 5.54 µM | [4] 5.68 µM | [3] 50 µM | AR (gene 367) [11] 6.32 µM

OCCCCO
inactive: [2]

O=C(NC(=O)c1c(F)cccc1F)Nc1ccc(Cl)cc1
inactive: [1] | [4] | [3]

Nc1ncn[nH]1
inactive: [14] | [15] | [16] | [17] | [1] | [2] | [3]

COCCl
active: [10] 34.8 µM
inactive: [2] | [4] | [3] | AR (gene 367) [11] | [6] | [7] | [18] | [8] | [9] | [10]

CCOCn1c(-c2ccc(Cl)cc2)c(C#N)c(Br)c1C(F)(F)F
active: [2] 6.93 µM | [4] 7.97 µM | [3] 50 µM

COc1nn(C(=O)NS(=O)(=O)c2ccccc2OC(F)(F)F)c(=O)n1C
inactive: [2] | [4] | [3]
